IEC-6 cytotox: cytotoxicity in IEC-6 intestinal epithelial cells, primary screen, cytotoxicity control for KLF5 inhibitor project, cell-based, luminescence. inhibition, % at 5 µM. IEC-6 cytotoxicity, luminescence viability. AID 1825, 2009. 290,000 compounds, 0.78% hits; in the data active = inhibition above about 22%;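 note: 0% = plate median of test compound wells and 100% = cytotoxic reference compound wells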
KLF5 inh: KLF5 expression inhibitors, primary screen, DLD-1 cells, luminescence | DLD-1 KLF5 promoter-luciferase reporter | AID 1700, 2009 | inhibition, % at 5 µM | 290,000 compounds, 0.23% hits;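 active = inhibition above a per-plate limit of that plate's mean compound inhibition plus 3 SD, cut at about 60% in these data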;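 note: 0% = DMSO wells and 100% = LY294002 at 200 µM; higher means less KLF5 promoter-driven luciferase light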
BaF3 parental: parental Ba/F3 cell viability inhibition, counter-screen for JAK2V617F inhibitor project, murine pro-B, CellTiter-Glo luminescence; CellTiter-Glo ATP luminescence; inhibition, % at 5.6 µM; 220,000 compounds, 1.1% hits; AID 1486, 2009;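 active = inhibition above a per-campaign cutoff, the mean inhibition of all tested compounds plus 3 SD, cut at about 27% in these data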;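 note: 0% = DMSO wells and 100% = JAK Inhibitor I control wells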
APP transl inh: inhibitors of APP translation via 5'UTR reporter, primary screen, APP 5'UTR luciferase, SH-SY5Y cells. SH-SY5Y APP 5'UTR-luciferase reporter, luminescence. inhibition, % at 2 µM. 190,000 compounds, 0.82% hits. AID 1285, 2008;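 active = inhibition above a set limit, derived from the sample mean plus 3 SD, cut at about 45% in these data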
Ba/F3 V617F tox: reduced viability of JAK2V617F-dependent Ba/F3 cells, primary screen, JAK2V617F inhibitor project, cell-based, Ba/F3 EpoR-JAK2V617F, luminescence; 220,000 compounds, 1.1% hits; ATP luminescence; inhibition, % at 5.6 µM;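 active = inhibition above the campaign mean plus 3 SD over all tested compounds, cut at about 24% in these data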;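 note: cytokine-independent growth of Ba/F3 cells driven by EpoR plus mutant JAK2; 0% = DMSO-treated cells and 100% = JAK inhibitor I control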
aSyn UTR inh: MLPCN primary screen, SNCA 5' untranslated region | alpha-synuclein 5'UTR reporter, inhibitor activity | inhibition, % (tested at 7.5 µM) | 300,000 compounds, 0.82% hits | AID 1813, 2009; in the data active = inhibition above about 60%;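 note: H4 neuroglioblastoma cells stably carrying SNCA 5'UTR luciferase fusion; 0% = DMSO wells and 100% = positive control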
The depositor's hits bear a star; i = inactive; . = not tested or not shown. Compounds with a hit are over-represented: about 2.2% of the library has one in this group of screens.

SMILES	IEC-6 cytotox	KLF5 inh	BaF3 parental	APP transl inh	Ba/F3 V617F tox	aSyn UTR inh
COc1cccc(/C=N/NC(=O)c2cc(-c3cccn3C)n[nH]2)c1O	-4	28	10	33	6	95*
CN1CCN(/N=C/c2ccc(OCc3ccccc3)cc2)CC1	-3	-101	-7	.	-3	-73
CC(=O)C1=NN(c2ccccc2)C(c2ccc3c(c2)OCO3)N1c1ccccc1 (stereo unspecified)	-1	-43	46*	-26	21	-11
O=c1cc(O)nc(SCc2ccccc2)n1-c1ccc(F)cc1	-6	-25	31*	-14	4	23
Cc1nc(Nc2nc3ccccc3o2)nc2c1CCC2	5	48	5	-125	0	71*
CC(=O)Nc1ccc(SCC(=O)c2cc(C)n(Cc3cccs3)c2C)cc1	5	-1	7	-112	1	68*
CCOc1c(Cl)cc(/C=C/C(=O)N(CC)CC(=O)Nc2ccc(NC(C)=O)cc2)cc1OC	.	.	.	.	.	16
COc1cc(NC(=O)CCc2nnc3ccc(N4CCN(C)CC4)nn23)cc(OC)c1	-6	-17	.	.	.	10
CC1CC(C)CN(c2ccc(NS(=O)(=O)c3ccccc3)cc2C(=O)O)C1 (stereo unspecified)	-3	3	.	.	.	-15
O=C(N/N=C/c1c(O)ccc2ccccc12)c1[nH]ncc1Br	10	23	35*	72*	31*	106*
Fc1ccc2[nH]c3c(N4CCN(c5ccccc5)CC4)ncnc3c2c1	-8	-42	8	6	-3	8
CC/C(=N\NC(=O)c1ccncc1)C12CC3CC(CC(C3)C1)C2	0	-12	4	52*	4	13
CC(C)c1ccc(/C=C2\SC(=S)N(CCC(=O)NCCCn3ccnc3)C2=O)cc1	-4	16	.	.	.	98*
CC1CCCCN1c1ncnc(N)c1[N+](=O)[O-] (stereo unspecified)	-2	-5	-4	0	0	15
O=C(Oc1c(CN2CCOCC2)cc(Cl)c2cccnc12)c1ccccc1Cl	-2	5	7	53*	1	105*
Cc1nn(C)c2ncc(C(N)=O)c(Oc3ccc(Cl)cc3)c12	-2	-15	-1	.	-3	18
Cc1nc2cc(NC(=O)c3ccc(Cl)cc3)ccc2n1C	-2	-82	.	.	.	-35
Cc1ccc(C#CC[N+]2(C)CCCCC2)cc1	4	-45	57*	.	54*	-1
C/C(=N\NC(=O)C1CCCN(S(=O)(=O)c2ccccc2)C1)c1ccccn1 (stereo unspecified)	-4	-32	1	46*	0	67*
O=C(N/N=C/c1cccc2ccccc12)c1n[nH]c2c1CCCC2	2	-18	9	74*	-2	-22
CCCOC(=O)c1ccc(NC(=O)COC)cc1	3	-56	4	-3	0	-2
Cn1cc(S(=O)(=O)N2CCCC2)cc1C(=O)N1CCN(c2ccccc2)CC1	-9	-22	.	.	.	5
Cc1ccc(S(=O)(=O)N(C)C)cc1NC(=S)N1CCc2ccccc21	5	-19	4	20	-1	-7
COc1cccc(C(C(=O)NCC2CCCO2)N(C(=O)Cn2nnc3ccccc32)c2ccc(NC(C)=O)cc2)c1 (stereo unspecified)	7	-12	.	.	.	9
COc1ccc(NC(=O)CN(C)C(=O)CCCSc2nc3ccccc3[nH]2)cc1	.	.	.	.	.	-23
SMILES	IEC-6 cytotox	KLF5 inh	BaF3 parental	APP transl inh	Ba/F3 V617F tox	aSyn UTR inh
CC12CN3CC(C)(CN(C1)C3c1ccc3c(c1)OCO3)C2O (stereo unspecified)	0	-30	4	.	-6	-3
CS(=O)c1nc(-c2ccc(Br)cc2)cc(-c2ccccc2)c1C#N (stereo unspecified)	3	-6	-4	94*	5	120*
O=C(O)CCNS(=O)(=O)c1ccc2c(c1)OCCCO2	0	-17	3	-5	3	9
C=CCNC(=S)NNC(=O)c1ccc(OCCC)cc1	0	-6	6	0	-2	7
N#CC(C#N)=C1C=CC=CN1/C(=C\c1ccco1)C(=O)c1ccc(Br)cc1	4	-6	2	93*	-3	.
C=C(C)CSc1nc2sc3c(c2c(=O)n1C1CCCCC1)CCN(C)C3	2	-1	54*	.	51*	32
CC(=O)c1ccccc1OCc1ccc(S(=O)(=O)Cc2ccccc2)cc1	0	-23	.	.	.	-33
